What was measured:
Test in all cases: DAPPL (digital affinity profiling via proximity ligation, sequencing); 10 mM Tris-HCl pH 7.5, 50 mM NaCl, 1 mM DTT, 4% glycerol, room temperature, 30 min; GST-TFs on glutathione beads, 16-mer random dsDNA library, 0.1% formaldehyde crosslink after washing; high values mean tight binding
[1] = target: T1, FEV (Homo sapiens, UniProt Q99581 1-238); conditions: protein: recombinant; tags: N-terminal GST; dsDNA, one strand shown
T1 sequence: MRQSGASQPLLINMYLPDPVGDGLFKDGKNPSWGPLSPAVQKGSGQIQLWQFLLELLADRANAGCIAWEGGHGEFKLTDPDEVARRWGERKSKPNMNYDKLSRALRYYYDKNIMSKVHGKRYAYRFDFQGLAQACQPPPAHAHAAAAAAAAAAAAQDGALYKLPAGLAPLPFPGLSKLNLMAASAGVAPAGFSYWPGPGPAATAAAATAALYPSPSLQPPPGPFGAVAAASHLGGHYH
Outline: (§1)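 Yeast served to express human transcription factors as GST fusions, which were then captured on glutathione beads and labelled with DNA barcodes. Pooled with a tag-only sample, they were incubated with 200 nmole of a 16-mer random double-stranded DNA library for 30 min at room temperature in Tris/NaCl/DTT/glycerol buffer, washed, crosslinked with 0.1% formaldehyde, ligated by proximity, amplified by PCR and sequenced. Dividing each hexamer's read frequency for a factor by its frequency for the tag-only sample gives the binding signal.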

[2] = target: ETV5 (Homo sapiens, UniProt P41161 1-510); conditions: protein: recombinant; tags: N-terminal GST; dsDNA, one strand shown
Outline: as §1

[3] = target: HSF1 (Homo sapiens, UniProt Q00613 1-529); conditions: protein: recombinant; tags: N-terminal GST; chain copies: 3; dsDNA, one strand shown
Outline: as §1

[4] = target: T2, SPIC (Homo sapiens, UniProt Q8N5J4 1-248); conditions: protein: recombinant; tags: N-terminal GST; dsDNA, one strand shown
T2 sequence: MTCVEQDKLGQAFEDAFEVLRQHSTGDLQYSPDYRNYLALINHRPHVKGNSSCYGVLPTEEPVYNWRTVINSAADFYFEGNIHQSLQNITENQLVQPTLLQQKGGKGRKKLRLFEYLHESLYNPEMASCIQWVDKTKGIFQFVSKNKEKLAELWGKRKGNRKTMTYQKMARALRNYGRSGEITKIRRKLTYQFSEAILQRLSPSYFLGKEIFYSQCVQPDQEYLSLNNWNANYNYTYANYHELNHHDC
Outline: as §1

[5] = target: ELF4 (Homo sapiens, UniProt Q99607 1-663); conditions: protein: recombinant; tags: N-terminal GST; dsDNA, one strand shown
Outline: as §1

[6] = target: T3, ELK4 (Homo sapiens, UniProt P28324-2 1-405); conditions: protein: recombinant; tags: N-terminal GST; dsDNA, one strand shown
T3 sequence: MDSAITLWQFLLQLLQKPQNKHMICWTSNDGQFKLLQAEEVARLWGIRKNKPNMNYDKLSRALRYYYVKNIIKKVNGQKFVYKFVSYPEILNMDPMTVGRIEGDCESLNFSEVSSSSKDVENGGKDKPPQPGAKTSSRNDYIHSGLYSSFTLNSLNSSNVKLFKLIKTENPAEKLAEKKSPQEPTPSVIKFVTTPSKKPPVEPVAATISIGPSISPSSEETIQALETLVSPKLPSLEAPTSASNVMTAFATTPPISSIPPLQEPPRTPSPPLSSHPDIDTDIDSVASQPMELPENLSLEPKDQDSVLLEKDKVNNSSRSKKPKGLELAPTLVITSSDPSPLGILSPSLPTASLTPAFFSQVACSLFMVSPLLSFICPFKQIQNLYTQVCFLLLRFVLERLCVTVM
Outline: as §1

[7] = target: T4, ETV2 (Homo sapiens, UniProt O00321 1-342); conditions: protein: recombinant; tags: N-terminal GST; dsDNA, one strand shown
T4 sequence: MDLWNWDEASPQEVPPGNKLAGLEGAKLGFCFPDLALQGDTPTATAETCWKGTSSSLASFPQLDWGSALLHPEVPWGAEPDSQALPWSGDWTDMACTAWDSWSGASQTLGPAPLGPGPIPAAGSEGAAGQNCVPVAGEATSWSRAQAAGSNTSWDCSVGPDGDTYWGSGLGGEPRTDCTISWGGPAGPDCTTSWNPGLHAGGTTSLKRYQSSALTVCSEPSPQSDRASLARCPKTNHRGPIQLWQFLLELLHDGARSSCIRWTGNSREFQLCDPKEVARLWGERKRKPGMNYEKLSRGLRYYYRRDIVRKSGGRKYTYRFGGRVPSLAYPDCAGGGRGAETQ
Outline: as §1

[8] = target: T5, ELF3 (Homo sapiens, UniProt P78545 1-371); conditions: protein: recombinant; tags: N-terminal GST; dsDNA, one strand shown
T5 sequence: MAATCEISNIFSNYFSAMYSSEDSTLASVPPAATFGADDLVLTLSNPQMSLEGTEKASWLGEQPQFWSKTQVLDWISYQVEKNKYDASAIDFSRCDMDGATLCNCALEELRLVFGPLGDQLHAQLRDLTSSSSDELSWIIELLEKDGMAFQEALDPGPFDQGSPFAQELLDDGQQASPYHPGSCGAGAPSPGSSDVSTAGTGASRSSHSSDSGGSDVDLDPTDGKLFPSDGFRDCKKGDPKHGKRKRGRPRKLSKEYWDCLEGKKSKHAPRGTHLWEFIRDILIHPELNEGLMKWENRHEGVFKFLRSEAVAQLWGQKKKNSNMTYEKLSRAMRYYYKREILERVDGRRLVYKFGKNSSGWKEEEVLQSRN
Outline: as §1

[9] = target: CRX (Homo sapiens, UniProt O43186 1-299); conditions: protein: recombinant; tags: N-terminal GST; dsDNA, one strand shown
Outline: as §1

[10] = target: ETV1 (Homo sapiens, UniProt P50549 1-477); conditions: protein: recombinant; tags: N-terminal GST; dsDNA, one strand shown
Outline: as §1

[11] = target: T6, ERF (Homo sapiens, UniProt P50548 1-548); conditions: protein: recombinant; tags: N-terminal GST; dsDNA, one strand shown
T6 sequence: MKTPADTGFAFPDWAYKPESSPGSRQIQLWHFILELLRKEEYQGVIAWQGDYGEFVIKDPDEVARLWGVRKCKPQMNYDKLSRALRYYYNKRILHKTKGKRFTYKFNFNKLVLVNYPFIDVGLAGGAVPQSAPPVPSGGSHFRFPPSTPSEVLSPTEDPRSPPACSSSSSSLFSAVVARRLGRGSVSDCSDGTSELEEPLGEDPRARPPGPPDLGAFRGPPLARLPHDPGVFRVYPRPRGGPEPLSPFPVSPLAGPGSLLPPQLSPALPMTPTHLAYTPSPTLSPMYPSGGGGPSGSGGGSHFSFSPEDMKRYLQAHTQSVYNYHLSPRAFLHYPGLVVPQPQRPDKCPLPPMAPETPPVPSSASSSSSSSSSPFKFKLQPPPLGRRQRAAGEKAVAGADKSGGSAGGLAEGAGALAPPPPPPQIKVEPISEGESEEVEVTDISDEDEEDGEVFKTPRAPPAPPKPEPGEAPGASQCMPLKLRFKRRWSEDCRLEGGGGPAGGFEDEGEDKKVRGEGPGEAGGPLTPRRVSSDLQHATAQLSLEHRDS
Outline: as §1

[12] = target: T7, ETV3L (Homo sapiens, UniProt Q6ZN32 1-361); conditions: protein: recombinant; tags: N-terminal GST; dsDNA, one strand shown
T7 sequence: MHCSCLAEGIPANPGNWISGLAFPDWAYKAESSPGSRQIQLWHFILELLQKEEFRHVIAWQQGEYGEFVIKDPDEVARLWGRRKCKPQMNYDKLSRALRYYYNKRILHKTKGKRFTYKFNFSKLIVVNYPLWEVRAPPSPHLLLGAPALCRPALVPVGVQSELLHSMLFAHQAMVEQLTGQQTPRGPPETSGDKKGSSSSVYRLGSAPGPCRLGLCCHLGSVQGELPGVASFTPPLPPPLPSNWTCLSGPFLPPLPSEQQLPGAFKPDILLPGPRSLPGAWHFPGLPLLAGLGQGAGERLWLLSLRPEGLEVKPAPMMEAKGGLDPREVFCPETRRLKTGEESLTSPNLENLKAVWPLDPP
Outline: as §1

[13] = target: T8, ETS2 (Homo sapiens, UniProt P15036 1-469); conditions: protein: recombinant; tags: N-terminal GST; dsDNA, one strand shown
T8 sequence: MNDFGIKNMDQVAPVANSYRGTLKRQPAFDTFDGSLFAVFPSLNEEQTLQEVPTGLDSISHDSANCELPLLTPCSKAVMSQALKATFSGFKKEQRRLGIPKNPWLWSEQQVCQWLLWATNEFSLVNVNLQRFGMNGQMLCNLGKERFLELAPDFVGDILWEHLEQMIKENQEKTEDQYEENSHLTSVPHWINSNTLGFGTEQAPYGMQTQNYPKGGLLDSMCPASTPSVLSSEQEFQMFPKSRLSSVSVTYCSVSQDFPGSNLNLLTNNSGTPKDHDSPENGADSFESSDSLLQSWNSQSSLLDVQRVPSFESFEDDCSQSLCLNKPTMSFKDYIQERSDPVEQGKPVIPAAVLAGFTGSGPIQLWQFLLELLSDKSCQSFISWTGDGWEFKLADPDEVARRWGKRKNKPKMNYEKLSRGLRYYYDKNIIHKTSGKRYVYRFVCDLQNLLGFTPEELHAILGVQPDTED
Outline: as §1

[14] = target: T9, SPDEF (Homo sapiens, UniProt O95238 1-335); conditions: protein: recombinant; tags: N-terminal GST; dsDNA, one strand shown
T9 sequence: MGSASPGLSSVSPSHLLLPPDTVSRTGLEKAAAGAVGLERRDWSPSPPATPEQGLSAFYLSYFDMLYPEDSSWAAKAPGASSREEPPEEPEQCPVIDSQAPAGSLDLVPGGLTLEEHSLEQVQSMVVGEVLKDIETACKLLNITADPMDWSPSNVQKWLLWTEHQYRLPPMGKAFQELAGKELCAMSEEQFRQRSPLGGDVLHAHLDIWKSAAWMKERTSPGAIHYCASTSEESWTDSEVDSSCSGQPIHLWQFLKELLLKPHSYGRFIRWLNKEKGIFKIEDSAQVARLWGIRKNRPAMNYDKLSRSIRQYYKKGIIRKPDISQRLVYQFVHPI
Outline: as §1

[15] = target: T10, ETV7 (Homo sapiens, UniProt Q9Y603 1-341); conditions: protein: recombinant; tags: N-terminal GST; dsDNA, one strand shown
T10 sequence: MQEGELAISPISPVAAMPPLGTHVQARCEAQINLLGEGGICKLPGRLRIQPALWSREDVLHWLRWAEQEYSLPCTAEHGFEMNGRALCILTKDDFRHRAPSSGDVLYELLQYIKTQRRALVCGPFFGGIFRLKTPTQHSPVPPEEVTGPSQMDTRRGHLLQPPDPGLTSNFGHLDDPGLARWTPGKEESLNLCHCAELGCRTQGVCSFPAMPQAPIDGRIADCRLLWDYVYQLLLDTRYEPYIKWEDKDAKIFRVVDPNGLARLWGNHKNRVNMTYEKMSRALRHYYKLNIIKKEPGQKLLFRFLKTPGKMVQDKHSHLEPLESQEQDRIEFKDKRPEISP
Outline: as §1

[16] = target: T11, ELF5 (Homo sapiens, UniProt Q9UKW6-2 1-255); conditions: protein: recombinant; tags: N-terminal GST; dsDNA, one strand shown
T11 sequence: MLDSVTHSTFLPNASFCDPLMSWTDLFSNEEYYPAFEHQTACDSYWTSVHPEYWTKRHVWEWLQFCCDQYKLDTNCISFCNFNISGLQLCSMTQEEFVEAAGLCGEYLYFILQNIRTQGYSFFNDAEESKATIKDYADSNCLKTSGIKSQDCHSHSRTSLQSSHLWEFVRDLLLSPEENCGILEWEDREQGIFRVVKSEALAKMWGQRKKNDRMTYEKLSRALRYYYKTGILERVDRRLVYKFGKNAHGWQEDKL
Outline: as §1

[17] = target: T12, ETV3 (Homo sapiens, UniProt P41162-2 1-143); conditions: protein: recombinant; tags: N-terminal GST; dsDNA, one strand shown
T12 sequence: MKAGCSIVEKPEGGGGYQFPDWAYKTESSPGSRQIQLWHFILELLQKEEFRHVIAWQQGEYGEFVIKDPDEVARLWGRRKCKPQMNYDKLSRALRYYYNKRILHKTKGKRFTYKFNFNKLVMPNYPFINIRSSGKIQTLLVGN
Outline: as §1

[18] = target: ETV6 (Homo sapiens, UniProt P41212 1-452); conditions: protein: recombinant; tags: N-terminal GST; dsDNA, one strand shown
Outline: as §1

Chain of ELF4 (Q99607 whole entry): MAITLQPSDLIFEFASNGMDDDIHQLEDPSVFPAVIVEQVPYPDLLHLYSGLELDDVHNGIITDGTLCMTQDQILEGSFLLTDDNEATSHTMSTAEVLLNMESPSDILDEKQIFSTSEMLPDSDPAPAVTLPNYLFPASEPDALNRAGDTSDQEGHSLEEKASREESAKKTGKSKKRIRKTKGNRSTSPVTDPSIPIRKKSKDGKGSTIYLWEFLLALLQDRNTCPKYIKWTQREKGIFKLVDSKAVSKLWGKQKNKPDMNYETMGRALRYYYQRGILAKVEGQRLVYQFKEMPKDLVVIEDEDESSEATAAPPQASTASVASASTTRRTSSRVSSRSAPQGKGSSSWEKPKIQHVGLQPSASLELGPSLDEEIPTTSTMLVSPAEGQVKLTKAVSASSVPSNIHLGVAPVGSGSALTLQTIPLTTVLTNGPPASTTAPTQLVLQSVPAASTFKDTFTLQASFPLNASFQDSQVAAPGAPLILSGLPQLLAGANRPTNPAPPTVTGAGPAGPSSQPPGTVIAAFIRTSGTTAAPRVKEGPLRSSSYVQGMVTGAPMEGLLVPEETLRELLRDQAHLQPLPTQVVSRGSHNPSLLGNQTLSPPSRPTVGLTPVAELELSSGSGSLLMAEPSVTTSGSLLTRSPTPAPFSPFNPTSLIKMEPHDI
Chain of ETV5 (P41161 whole entry): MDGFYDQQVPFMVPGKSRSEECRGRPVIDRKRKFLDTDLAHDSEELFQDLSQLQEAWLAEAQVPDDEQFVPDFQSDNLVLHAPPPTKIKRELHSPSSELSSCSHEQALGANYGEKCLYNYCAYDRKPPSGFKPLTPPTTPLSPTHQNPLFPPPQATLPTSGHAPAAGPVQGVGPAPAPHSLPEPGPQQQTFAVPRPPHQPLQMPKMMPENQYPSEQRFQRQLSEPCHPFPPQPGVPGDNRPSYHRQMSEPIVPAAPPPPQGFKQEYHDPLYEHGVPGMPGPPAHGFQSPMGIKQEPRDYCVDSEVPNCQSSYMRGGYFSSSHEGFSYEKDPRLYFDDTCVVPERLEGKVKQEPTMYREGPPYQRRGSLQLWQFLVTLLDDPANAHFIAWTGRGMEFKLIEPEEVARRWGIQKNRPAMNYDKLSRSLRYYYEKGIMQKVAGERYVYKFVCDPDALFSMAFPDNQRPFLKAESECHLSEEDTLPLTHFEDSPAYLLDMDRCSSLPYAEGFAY
Chain of ETV1 (P50549 whole entry): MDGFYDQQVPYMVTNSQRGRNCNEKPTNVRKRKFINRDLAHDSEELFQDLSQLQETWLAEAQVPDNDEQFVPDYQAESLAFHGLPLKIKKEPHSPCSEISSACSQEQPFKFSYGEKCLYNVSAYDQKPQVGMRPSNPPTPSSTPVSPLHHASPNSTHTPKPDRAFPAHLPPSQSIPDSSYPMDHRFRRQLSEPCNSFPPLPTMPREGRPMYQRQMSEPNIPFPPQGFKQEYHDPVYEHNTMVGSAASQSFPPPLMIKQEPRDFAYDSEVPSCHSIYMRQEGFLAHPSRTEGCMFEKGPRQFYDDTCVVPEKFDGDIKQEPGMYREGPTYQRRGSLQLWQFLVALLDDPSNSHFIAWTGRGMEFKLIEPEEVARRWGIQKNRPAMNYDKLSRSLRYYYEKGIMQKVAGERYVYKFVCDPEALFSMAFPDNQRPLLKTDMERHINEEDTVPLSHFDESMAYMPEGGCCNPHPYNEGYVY
Chain of CRX (O43186 whole entry): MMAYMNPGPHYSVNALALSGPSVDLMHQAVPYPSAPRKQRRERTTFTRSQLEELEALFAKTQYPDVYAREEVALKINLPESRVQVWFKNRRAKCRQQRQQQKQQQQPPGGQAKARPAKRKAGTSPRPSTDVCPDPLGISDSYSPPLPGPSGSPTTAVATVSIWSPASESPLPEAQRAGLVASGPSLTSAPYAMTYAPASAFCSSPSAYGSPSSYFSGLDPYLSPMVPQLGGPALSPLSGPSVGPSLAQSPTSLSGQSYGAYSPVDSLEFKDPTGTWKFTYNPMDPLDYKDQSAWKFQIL
Chain of ETV6 (P41212 whole entry): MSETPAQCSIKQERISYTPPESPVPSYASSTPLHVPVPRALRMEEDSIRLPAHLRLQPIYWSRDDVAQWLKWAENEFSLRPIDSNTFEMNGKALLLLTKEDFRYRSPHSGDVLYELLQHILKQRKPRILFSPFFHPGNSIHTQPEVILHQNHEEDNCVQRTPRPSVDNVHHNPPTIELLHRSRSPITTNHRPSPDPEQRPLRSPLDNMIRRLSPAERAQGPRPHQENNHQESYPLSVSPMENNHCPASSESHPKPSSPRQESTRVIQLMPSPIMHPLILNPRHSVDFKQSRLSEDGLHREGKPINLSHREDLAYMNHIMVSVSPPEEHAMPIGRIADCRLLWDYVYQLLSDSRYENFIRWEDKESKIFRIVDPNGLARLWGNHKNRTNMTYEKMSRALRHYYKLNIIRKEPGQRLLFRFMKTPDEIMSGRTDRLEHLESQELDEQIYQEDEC
Chain of HSF1 (Q00613 whole entry): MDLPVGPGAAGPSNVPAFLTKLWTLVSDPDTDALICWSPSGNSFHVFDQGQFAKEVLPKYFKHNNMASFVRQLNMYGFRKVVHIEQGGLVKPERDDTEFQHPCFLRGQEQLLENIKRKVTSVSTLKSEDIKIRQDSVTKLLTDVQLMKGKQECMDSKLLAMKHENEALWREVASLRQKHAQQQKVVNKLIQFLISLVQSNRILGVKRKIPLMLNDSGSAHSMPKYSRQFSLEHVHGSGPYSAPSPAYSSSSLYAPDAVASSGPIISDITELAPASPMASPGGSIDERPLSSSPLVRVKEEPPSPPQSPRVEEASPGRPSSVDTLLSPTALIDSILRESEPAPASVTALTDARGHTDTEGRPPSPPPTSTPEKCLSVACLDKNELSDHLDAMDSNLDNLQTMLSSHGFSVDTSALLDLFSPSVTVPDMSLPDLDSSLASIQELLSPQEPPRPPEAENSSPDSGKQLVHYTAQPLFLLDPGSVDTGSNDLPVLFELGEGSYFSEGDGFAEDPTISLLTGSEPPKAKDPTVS

Row | Sequence | binding signal [1] | binding signal [2] | binding signal [3] | binding signal [4] | binding signal [5] | binding signal [6] | binding signal [7] | binding signal [8] | binding signal [9] | binding signal [10] | binding signal [11] | binding signal [12] | binding signal [13] | binding signal [14] | binding signal [15] | binding signal [16] | binding signal [17] | binding signal [18]
1 | TTGCTT | 1.16 fold enrichment (6-mer frequency, TF over GST control) | 1.24 fold enrichment (6-mer frequency, TF over GST control) | 1.1 fold enrichment (6-mer frequency, TF over GST control) | 1.38 fold enrichment (6-mer frequency, TF over GST control) | 1.24 fold enrichment (6-mer frequency, TF over GST control) | 1.24 fold enrichment (6-mer frequency, TF over GST control) | 1.16 fold enrichment (6-mer frequency, TF over GST control) | 1.31 fold enrichment (6-mer frequency, TF over GST control) | 1.24 fold enrichment (6-mer frequency, TF over GST control) | 1.25 fold enrichment (6-mer frequency, TF over GST control) | 1.18 fold enrichment (6-mer frequency, TF over GST control) | 1.28 fold enrichment (6-mer frequency, TF over GST control) | 1.19 fold enrichment (6-mer frequency, TF over GST control) | 1.28 fold enrichment (6-mer frequency, TF over GST control) | 1.45 fold enrichment (6-mer frequency, TF over GST control) | 1.29 fold enrichment (6-mer frequency, TF over GST control) | 1.43 fold enrichment (6-mer frequency, TF over GST control) | 1.28 fold enrichment (6-mer frequency, TF over GST control)
2 | ATTCTG | 1.23 fold enrichment (6-mer frequency, TF over GST control) | 1.29 fold enrichment (6-mer frequency, TF over GST control) | 2.18 fold enrichment (6-mer frequency, TF over GST control) | 1.11 fold enrichment (6-mer frequency, TF over GST control) | 1.37 fold enrichment (6-mer frequency, TF over GST control) | 1.38 fold enrichment (6-mer frequency, TF over GST control) | 1.43 fold enrichment (6-mer frequency, TF over GST control) | 1.08 fold enrichment (6-mer frequency, TF over GST control) | 1.5 fold enrichment (6-mer frequency, TF over GST control) | 1.45 fold enrichment (6-mer frequency, TF over GST control) | 1.38 fold enrichment (6-mer frequency, TF over GST control) | 1.28 fold enrichment (6-mer frequency, TF over GST control) | 1.31 fold enrichment (6-mer frequency, TF over GST control) | 1.27 fold enrichment (6-mer frequency, TF over GST control) | 1.23 fold enrichment (6-mer frequency, TF over GST control) | 1.21 fold enrichment (6-mer frequency, TF over GST control) | 1.26 fold enrichment (6-mer frequency, TF over GST control) | 1.43 fold enrichment (6-mer frequency, TF over GST control)

— publication PMC7862700, “An all-to-all approach to the identification of sequence-specific readers for epigenetic DNA modifications on cytosine”
